# Sampled rows, rich in hits. Any-hit rate of the full collection: about 1.8%.
# RAD54 branch – inhibitors of human RAD54 branch migration | Q92698 | RAD54 Holliday junction branch migration, FAM/BHQ fluorescence | inhibition, % at 10.4 µM | actives 0.14% (n = 360,000) | AID 602329;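 active = mean normalized replicate activity at least 40 and at least half of replicates scoring 40 or more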;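 also: 0% = median of neutral control wells and 100% = median of positive control wells; inhibitors cause a drop in the FAM fluorescence signal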
# Target sequence (Q92698 whole entry, looked up): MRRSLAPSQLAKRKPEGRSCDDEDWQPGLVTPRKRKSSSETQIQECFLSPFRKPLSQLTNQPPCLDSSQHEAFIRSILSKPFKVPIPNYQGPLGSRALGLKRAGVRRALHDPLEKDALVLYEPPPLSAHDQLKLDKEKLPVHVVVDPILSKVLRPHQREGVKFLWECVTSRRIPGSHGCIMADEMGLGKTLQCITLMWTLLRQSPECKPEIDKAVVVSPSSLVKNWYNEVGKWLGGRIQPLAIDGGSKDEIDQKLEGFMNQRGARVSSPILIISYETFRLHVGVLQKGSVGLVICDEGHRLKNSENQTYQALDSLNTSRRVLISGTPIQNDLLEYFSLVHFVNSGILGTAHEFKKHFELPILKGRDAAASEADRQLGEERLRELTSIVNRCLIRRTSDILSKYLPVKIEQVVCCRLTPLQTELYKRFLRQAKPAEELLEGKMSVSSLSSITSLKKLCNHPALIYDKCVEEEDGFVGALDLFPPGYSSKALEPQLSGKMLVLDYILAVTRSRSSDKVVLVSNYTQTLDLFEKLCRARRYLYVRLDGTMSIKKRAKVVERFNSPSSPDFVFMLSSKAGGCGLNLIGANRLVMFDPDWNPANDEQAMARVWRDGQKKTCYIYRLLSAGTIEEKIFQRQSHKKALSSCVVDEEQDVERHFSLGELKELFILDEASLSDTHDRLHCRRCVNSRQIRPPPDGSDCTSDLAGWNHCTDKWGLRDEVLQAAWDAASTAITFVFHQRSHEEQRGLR
# EWS-Fli inh – EWS/Fli transcriptional activity inhibition; A673 NR0B1-luciferase reporter, viability-normalised; actives 0.67% (n = 350,000); inhibition, % at 12.6 µM;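 active = mean inhibition of at least 50% after viability correction, with every replicate also passing that limit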;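 also: firefly luciferase signal divided by Alamar Blue viability fluorescence both relative to DMSO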
# LGR2 inh – Drosophila LGR2 receptor signaling inhibition | inhibition, % at 9.99 µM | HEK293 LGR2, CRE-luciferase, bursicon-stimulated, 4 h | actives 0.35% (n = 380,000) | AID 720647;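 active = drop in luminescence signal, shown as inhibition above about 50% in the replicate tests, limit read from the data, passing the limit was not always enough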;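 also: agonist challenge used bursicon conditioned medium at about half maximal strength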
# RAD52 anneal inh – blocks human RAD52 DNA annealing. P43351. recombinant RAD52 DNA annealing, FRET fluorescence. inhibition, % at 18.7 µM. actives 0.46% (n = 360,000). AID 651710;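 active = every replicate showing at least 50% inhibition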
# INS-1E GSIS act – primary screen for activators of insulin secretion dependent on glucose, INS-1E cells, GLuc reporter luminescence; actives 0.61% (n = 370,000); activation, % at 16.6 µM; INS-1E GLuc reporter insulin secretion, 2-3 h;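 active = lowest replicate activation of at least 40%, so every replicate reaches that level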;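 also: 0% = median of neutral control wells and 100% = median of IBMX positive control wells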
# F508del corr – correctors of CFTR F508del function in bronchial epithelial cells; activity (quench increase), % at 7.58 µM; CFBE cells, YFP halide quenching; stimulated with forskolin plus potentiator P3; % fluorescence drop versus neutral controls; actives 0.36% (n = 350,000);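 active = mean added fluorescence quench of at least 8% versus neutral control, with both replicates also reaching 8%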;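 also: cells transiently co-express mutant CFTR-F508del with the halide-sensitive YFP; corrector assay measuring rescue of mutant channel to the surface after 24 h compound exposure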
# * marks the source's active call; other numbers are inactive results; / = not tested or not shown; ! = not confirmed by another sample.
SMILES,RAD54 branch,EWS-Fli inh,LGR2 inh,RAD52 anneal inh,INS-1E GSIS act,F508del corr
Cc1cc(C)nc(N(C#N)Cc2cccc(Cl)c2)n1,/,6,-3,-7,-3,11*
Cc1ccc(C(=O)Nc2cc3ccccc3oc2=O)cc1,/,79*,99*,-8,9,/
CCOc1ccc(CCNC(=O)COC(=O)c2cccc(S(=O)(=O)N(C)C)c2)cc1OCC,0,-1,-6,-13,54,1
COc1ccccc1CNC(=O)C(=O)Nc1nccs1,/,-8,-22,-2,8,-2
Cc1ccc(CS/C(Nc2ccccc2C)=C(\C#N)C(=O)NCc2ccco2)c(C)c1,1,/,/,/,/,/
Cc1ccc(-c2ccc([C@H]3[C@@H](CO)N4CCCCN(S(=O)(=O)c5cccc(C)c5)C[C@H]34)cc2)cc1,4,1,/,70*,/,-2
COc1cc(/C(C)=N/N2CCN(Cc3ccc(C)cc3)CC2)ccc1O,-4,16,-8,-5,-20,-1
Cc1ccc2nc3n(c(=O)c2c1)-c1cc2ccccc2cc1C(=O)NC3Cc1ccc(O)cc1 (centres undefined),3,62*,7,-6,-12,-1
O=C(NCC1CCCO1)c1nc2c(nnn2Cc2ccc(F)cc2)c(=O)[nH]1 (centres undefined),-1,/,/,/,/,/
Cc1cc(C)nc(Nc2nc(C(N)Cc3ccc(C(F)(F)F)cc3)cs2)n1 (centres undefined),17,21,4,-16,-27,3
O=C(NN1C(=O)c2cc(Br)ccc2NC1c1ccccc1Cl)c1ccncc1 (centres undefined),/,14,-11,-11,-4,3
COc1cccc(OC)c1C(=O)OCC(=O)N(C)c1ccccc1,-4,1,-19,11,13,-1
Cc1ccccc1-c1ccc([C@@H]2[C@H](CO)N3CCCCN(C(=O)Nc4cccc(F)c4)C[C@@H]23)cc1,-17,61*,16,21,-12,-8
CC(C)CN(C(=O)/C=C/c1nc2ccccc2s1)C1CCS(=O)(=O)C1 (centres undefined),-6,0,-3,-17,27,2
O=[N+]([O-])c1cnn2cc(Br)cnc12,-2,7,7,10,45*,0
Cc1ccc(OCCn2cnc3ccccc3c2=O)c([N+](=O)[O-])c1,/,-52,-35,-4,10,-5
Cc1ccc(C(=O)O/N=C(\N)c2ccccn2)c(C)c1,3,77*,101*,-3,-5,-5
O=C(NCC1OCCc2ccccc21)c1ccc(NC(=O)c2ccc(Cl)cc2Cl)cc1 (centres undefined),-4,/,1,/,267*,/
Cc1cccc(OCCNC(=O)c2ccc(Cl)c(S(=O)(=O)NCc3cccnc3)c2)c1,-6,57*,9,-11,/,14*
Cn1c(=O)c2cc(NC(=O)NCc3ccc(F)cc3)ccc2n1C/C=C/c1ccccc1,-2,56*,-3,-18,/,1
COc1ccccc1CCn1cnc(-c2ccccc2OC)c1CC(C)C,/,11,40,2,65*,3
Cc1ccc(-c2ccc([C@@H]3[C@@H](CO)N4CCCCN(S(=O)(=O)c5cccc(C)c5)C[C@@H]34)cc2)cc1,4,-5,/,26,/,-3
CC(C)CNc1cccc2c1S(=O)(=O)N[C@@H](Cc1ccccc1)CO2,/,-7,30,2,-6,1
COc1ccc(C(=O)CC(Sc2ccccc2N)c2ccc(OC)cc2)cc1 (centres undefined),7,38,68*,-4,/,0
Cc1ccc2nc3c(cc(C(=O)NCc4ccccc4)c(=N)n3CCCn3ccnc3)c(=O)n2c1,27,4,-8,-256,9,0
SMILES,RAD54 branch,EWS-Fli inh,LGR2 inh,RAD52 anneal inh,INS-1E GSIS act,F508del corr
CCOc1ncnc2c1oc1nc(CC(C)C)c3c(c12)CC(C)(C)OC3,-2,0,-22,-5,10,3
Cc1c(C(=O)OCC(=O)Nc2ccc(S(N)(=O)=O)cc2)oc2c1ccc1ccccc12,/,7,-9,-6,4,3
O=[N+]([O-])c1ccc(O)c2ncccc12,6,40,101*,0,/,-1
O=C(O)c1cccc(NS(=O)(=O)c2ccc3nnn(O)c3c2)c1,1,/,/,/,/,/
COC(Cc1ccccc1N1CCCC1=O)OC,4,-4,0,-13,-8,-1
COc1cc(CNCCO)cc(Br)c1OCc1ccccc1Cl,2,/,/,/,/,/
Cc1ccc[n+](CC(=O)/C=C2\N(C)c3ccccc3C2(C)C)c1,-1,/,15,/,-22,/
COc1cccc(NC(=O)N2[C@@H]3CNC[C@H]2C3c2ccc(/C=C/c3ccccc3)cc2)c1 (some centres undefined),/,/,31,54*!,-19,1
COc1ccc(/C=N/NC(=O)c2ccc(COc3ccccc3Cl)o2)c(OC)c1C,-3,/,4,/,152*,/
COc1ccc(C2C(C(=O)N3CCC(C)CC3)c3ccccc3C(=O)N2C)cc1 (centres undefined),7,/,/,/,/,/
O=C(Nc1ccc(C2=NCCN2)cc1)c1ccc(C(=O)Nc2ccc(C3=NCCN3)cc2)c([N+](=O)[O-])c1,/,10,17,104*,29,0
CC(C)(C)c1cc(NCCCn2ccnc2)n2ncc(-c3ccc(Cl)cc3)c2n1,/,/,16,/,817*,/
N#CCSc1nc2ccccc2c(=O)n1C1CCCCC1,/,5,-12,-16,53*,5
Cc1cc(Oc2cccnc2)ccc1NC(=O)Cc1cn(C)c2ccccc12,/,1,20,-15,162*,2
O=C1c2ccc3c4c(ccc(c24)C(=O)N1c1cccc(O)c1)CC3,4,-3,-25,-17,1,0
COc1ccc(N2CC(C(=O)N/N=C/c3ccc([N+](=O)[O-])cc3)CC2=O)cc1 (centres undefined),/,17,-9,-24,-11,-1
COc1ccc([C@H]2CC(=O)C=C(c3ccc(C(=O)O)cc3)C2)cc1OC,-4,6,-1,-12,91*,1
CC(C)c1cccc(-c2csc(C(O)c3ccco3)n2)c1 (centres undefined),-3,-50,-37,-15,/,8.9*
COc1cc(/C=C(\C#N)c2nc3ccc(C)cc3[nH]2)c([N+](=O)[O-])cc1OC,4,/,14,/,-38,/
CCOc1nc(-c2ccccc2)c2cc(Br)ccc2n1,-2,23,-15,-3,47*,2
CCOC(=O)c1nc(-c2ccccc2)oc1N(C)C,-9,/,-12,/,84*,/

# Compound activity (PubChem)
